Active and inactive are the calls of the source. The call rests on the fitted dose curve; in most records, active means well fitted curve in the direction sought with a large enough effect; inconclusive means small, poorly fitted or top-dose-only effect, or effect the other way, or another doubt; inactive means no such curve, though single readings can be large or run the other way.
The molecules below were run against Pyruvate kinase PKLR (Homo sapiens) (UniProt P30613) (assay: Secondary Concentration-Response Assay for Activators of Human Liver Pyruvate Kinase: for Probe SAR). Conditions: purified hPK-L, ATP production, Kinase-Glo luminescence; series mostly up to 58.3 µM; activity change, positive = activation: at the top concentration.
Pyruvate kinase PKLR (Homo sapiens), sequence (P30613 whole entry, looked up): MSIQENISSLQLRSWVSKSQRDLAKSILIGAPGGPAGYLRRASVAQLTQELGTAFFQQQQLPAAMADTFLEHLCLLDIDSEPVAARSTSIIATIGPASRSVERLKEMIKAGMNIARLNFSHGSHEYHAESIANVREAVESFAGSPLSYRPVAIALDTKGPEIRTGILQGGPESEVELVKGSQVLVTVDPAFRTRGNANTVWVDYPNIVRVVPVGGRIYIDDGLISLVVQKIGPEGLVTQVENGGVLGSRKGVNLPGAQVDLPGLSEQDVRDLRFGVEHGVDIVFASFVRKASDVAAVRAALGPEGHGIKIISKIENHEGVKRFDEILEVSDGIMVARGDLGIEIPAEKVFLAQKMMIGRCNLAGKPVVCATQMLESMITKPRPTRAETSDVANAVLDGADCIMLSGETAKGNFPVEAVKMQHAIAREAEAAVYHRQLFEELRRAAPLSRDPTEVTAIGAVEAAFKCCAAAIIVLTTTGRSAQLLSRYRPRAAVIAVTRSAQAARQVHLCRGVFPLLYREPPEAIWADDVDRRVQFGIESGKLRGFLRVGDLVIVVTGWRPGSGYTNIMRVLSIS
Source text: NIH Chemical Genomics Center [NCGC]
Matthew G. Vander Heiden, M.D., Ph.D. [Harvard Medical School, 77 Avenue Louis Pasteur, Boston, MA 02115]
Human pyruvate kinase liver (hPK-L) enzyme was supplied as a highly purified (>95% pure) preparation from Harvard Medical School and assayed for its ability to generate ATP from ADP using phosphoenolpyruvate (PEP) as a substrate. ATP generation was detected in a coupled reaction by luciferase-mediated luminescence, an ATP-dependent process. Pyruvate kinase substrates, PEP and ADP, were present in the assay at Km and approximately 10-fold below Km respectively. The enzyme was assayed at an intermediate level of activity to screen for both inhibitors and activators.
NCGC Assay Protocol Summary for L-isoform:
Three uL of substrate mix (at r.t.) in assay buffer (50 mM Imidazole pH7.2, 50 mM KCl, 7 mM MgCl2, 0.01% Tween 20, 0.05% BSA) was dispensed into white solid bottom 1,536 well microtiter plates so that the final concentrations of substrates in the assay were 0.1 mM ADP and 0.5 mM PEP. 23 nL of compound were delivered by a pin tool and 1 uL of enzyme mix (final concentration of 0.1 nM) in assay buffer (4 degree Celsius) was added. Plates were incubated at room temperature for 1 hour. Two uL of detection mix (Kinase-Glo, Promega; at 4 degree Celsius protected from light) was added and luminescence read by a ViewLux (Perkin Elmer) at 1 second exposure/plate. Data were normalized to the uninhibited (row 31). Additionally, a no enzyme and 5-fold enzyme control was dispensed in row 32, split equally between the two conditions.
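Further: 0% = uninhibited enzyme wells on each plate.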

Activity change, positive = activation, inactive:
COc1cccc(NS(=O)(=O)c2ccc3c(c2)CCC(=O)N3)c1 8.7%
Cc1cc(NS(=O)(=O)c2ccc3c(c2)CCC(=O)N3)ccc1F 8.02%
COc1ccccc1N1C(=O)c2ccccc2C1=O 7.74%
Cc1ccc(NS(=O)(=O)c2cc3c(cc2/C=C/c2ccccc2)NC(=O)CO3)cc1C -0.901%
Cc1ccc(NS(=O)(=O)c2cc3c(cc2C)NC(=O)CO3)cc1C 14%
Nc1cccc(S(=O)(=O)N2CCCN(S(=O)(=O)c3ccc4c(c3)OCCO4)CC2)c1 11.9%
Cc1ccc(NS(=O)(=O)c2cccc(Cl)c2)cc1C 5.58%
Cc1ccc(OC2=NS(=O)(=O)c3ccccc32)cc1 3.19%
Cc1ccc(NS(=O)(=O)c2cc3c(cc2Cl)NC(=O)CO3)cc1C 2.95%
Cc1ccc(NS(=O)(=O)c2cccc(F)c2)cc1C 8.43%
Cc1ccc(Nc2c(-c3ccc(C)s3)nc3ccccn23)cc1 3.95%
Cc1c(Cl)cccc1NS(=O)(=O)c1cc2c(cc1Cl)CCC(=O)N2 15.3%
CC(=O)N1c2ccc(S(=O)(=O)Nc3ccc(C)c(C)c3)cc2CC1C (stereo not given) 29.6%
Cc1cccc(OC2=NS(=O)(=O)c3ccccc32)c1 2.27%
Cc1ccn2c(NCc3ccco3)c(-c3ccccc3)nc2c1 -11.5%
Cc1ccccc1NS(=O)(=O)c1ccc2c(c1)CCC(=O)N2 6.63%
Cc1ccc(NS(=O)(=O)c2cc3c(cc2-c2cn[nH]c2)NC(=O)CO3)cc1C -3.69%
O=C1c2ccccc2C(=O)N1c1ccc(Cl)cc1 2.91%
CNc1cccc(S(=O)(=O)N2CCCN(S(=O)(=O)c3ccc4c(c3)OCCO4)CC2)c1 22.2%
O=C1c2ccccc2C(=O)N1c1cnc2ccccc2c1 3.06%
O=C1c2ccccc2C(=O)N1c1ncccc1O 4.65%
O=C1CCc2cc(S(=O)(=O)Nc3ccc4ccccc4c3)ccc2N1 6.53%
O=S1(=O)N=C(Oc2ccccc2Cl)c2ccccc21 2.37%
COc1ccc(-c2nc3cccc(C)n3c2Nc2ccc(C)cc2)cc1 2.15%
O=S1(=O)N=C(Oc2ccc(Cl)cc2)c2ccccc21 -6.67%
O=C1c2ccccc2C(=O)N1Cc1cccnc1 7.89%
O=C1c2ccccc2C(=O)N1Cc1ccccc1 3.62%
O=C1CCc2cc(Cl)c(S(=O)(=O)Nc3ccc(Cl)c(Cl)c3)cc2N1 9.66%
Cc1ccc2nc(-c3ccc(C)o3)c(Nc3ccc4c(c3)OCO4)n2c1 -4.02%
O=C1NS(=O)(=O)c2ccccc21 2.82%
CNc1cccc(S(=O)(=O)N2CCN(S(=O)(=O)c3ccc4c(c3)OCCO4)CC2)c1 17.7%
Cc1ccc(-c2nc3ccccn3c2Nc2ccc(F)cc2)o1 2.86%
CC(=O)N1CCCc2cc(S(=O)(=O)Nc3ccc(C)c(C)c3)ccc21 -5.11%
Cc1ccc(NS(=O)(=O)c2cc3c(cc2-c2ccccc2)NC(=O)CO3)cc1C 12.6%
Cc1ccc2nc(-c3ccc(C)o3)c(NC3CCCC3)n2c1 7.09%
O=C1CCc2cc(S(=O)(=O)Nc3ccc4c(c3)CCC4)ccc2N1 17.1%
Cc1ccc(NS(=O)(=O)c2ccc3c(c2)N(C)C(=O)CO3)cc1C 11.9%
Cc1cc(N2C(=O)c3ccccc3C2=O)no1 -9.96%
COc1ccc(OC2=NS(=O)(=O)c3ccccc32)cc1 -3.39%

outcome, inactive:
Cc1cc2c(s1)c1cnn(Cc3ccccc3F)c(=O)c1n2C
